Values joined by “and” are separate entries in the source; they are usually repeats but may differ in a detail not shown here. Identical values can stand only once. Some compounds were tested as several samples or in several runs, with calls that do not always agree. Active and inactive are the calls of the source. Where a call stands in place of a potency, no number is given. Unless noted, the call rests on the fitted dose curve; in most records, active means well fitted curve in the direction sought with a large enough effect in the repeat runs; inconclusive means weak or mixed curves; inactive means no such curve, though single readings can be large; an effect the other way counts as inactive or inconclusive.
Assays:
[1] = qHTS assay to identify small molecule antagonists of the glucocorticoid receptor (GR) signaling pathway - cell viability counter screen (AID 720693); further: nearly all actives have a fitted effect of over 55% in size; further: potency means the concentration at half of the fitted maximal effect
[2] = qHTS assay for identifying genotoxic compounds that show differential cytotoxicity against isogenic chicken DT40 cell lines with known DNA damage response pathways - wild type cell line (AID 743012); further: nearly all actives have a fitted effect of over 60% in size; further: potency means the concentration at half of the fitted maximal effect
Outline: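 Luminescent ATP viability signal (CellTiter-Glo, 30 min RT) recorded after wild type DT40 cells were incubated with compounds for 40 h at 37 C/5% CO2.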

[3] = qHTS assay for identifying genotoxic compounds that show differential cytotoxicity against isogenic chicken DT40 cell lines with known DNA damage response pathways - Rev3 mutant cell line (AID 743014); further: nearly all actives have a fitted effect of over 55% in size; further: potency means the concentration at half of the fitted maximal effect
[4] = qHTS assay for identifying genotoxic compounds that show differential cytotoxicity against isogenic chicken DT40 cell lines with known DNA damage response pathways - Rad54/Ku70 mutant cell line (AID 743015); further: nearly all actives have a fitted effect of over 60% in size; further: potency means the concentration at half of the fitted maximal effect
[5] = qHTS assay to identify small molecule antagonists of the androgen receptor (AR) signaling pathway - cell viability counter screen (AID 743033; further: nearly all actives have a fitted effect of over 45% in size; further: potency means the concentration at half of the fitted maximal effect)
[6] = qHTS assay to identify small molecule antagonists of the androgen receptor (AR) signaling pathway using the MDA cell line - cell viability counter screen (AID 743041; further: nearly all actives have a fitted effect of over 45% in size; further: potency means the concentration at half of the fitted maximal effect)
Outline: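 Using the breast carcinoma line MDA-kb2 AR-luc, test chemicals were co-incubated with R1881 for 16 h; CellTiter-Fluor reagent, added at 15.5 h, provided a fluorescence measure of live cells.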

[7] = qHTS assay to identify small molecule antagonists of the thyroid receptor (TR) signaling pathway - cell viability counter screen (AID 743064); further: nearly all actives have a fitted effect of over 50% in size; further: potency means the concentration at half of the fitted maximal effect
Outline: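 Rat GH3 pituitary tumor cells stably expressing two TR response elements driving luciferase were plated, rested 4 h, then dosed with library compounds and T3 (1 nM final). After 23.5 h at 37 °C, CellTiter-Fluor was added for 30 min and fluorescence recorded.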

[8] = qHTS assay to identify small molecule antagonists of the thyroid receptor (TR) signaling pathway (AID 743065); further: nearly all actives have a fitted effect of over 55% in size; further: potency means the concentration at half of the fitted maximal effect
Outline: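 Antagonism measured as loss of luciferase signal in GH3 cells stably carrying a TRE-luciferase reporter, co-treated with compound and T3 (1 nM final) for 23.5 h at 37 C. Viability was read in the same well by CellTiter-Fluor.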

[9] = test system: thyroid hormone receptor (rat, GH3 cells); test: qHTS assay to identify small molecule agonists of the thyroid receptor (TR) signaling pathway (AID 743066; calls by dose curve)
[10] = molecular target: Estrogen receptor (Homo sapiens) (UniProt P03372); test: qHTS assay to identify small molecule antagonists of the estrogen receptor alpha (ER-alpha) signaling pathway (AID 743069; active means well fitted curve in the direction sought with a large enough effect in the signal ratio in the repeat runs, not every such curve was filed as active; inconclusive means weak or mixed curves, or effect the other way; inactive means no such curve, though single readings can be large or run the other way; the % refers to the signal ratio; further: potency means the concentration at half of the fitted maximal effect)
Estrogen receptor (Homo sapiens), sequence (P03372 whole entry, looked up): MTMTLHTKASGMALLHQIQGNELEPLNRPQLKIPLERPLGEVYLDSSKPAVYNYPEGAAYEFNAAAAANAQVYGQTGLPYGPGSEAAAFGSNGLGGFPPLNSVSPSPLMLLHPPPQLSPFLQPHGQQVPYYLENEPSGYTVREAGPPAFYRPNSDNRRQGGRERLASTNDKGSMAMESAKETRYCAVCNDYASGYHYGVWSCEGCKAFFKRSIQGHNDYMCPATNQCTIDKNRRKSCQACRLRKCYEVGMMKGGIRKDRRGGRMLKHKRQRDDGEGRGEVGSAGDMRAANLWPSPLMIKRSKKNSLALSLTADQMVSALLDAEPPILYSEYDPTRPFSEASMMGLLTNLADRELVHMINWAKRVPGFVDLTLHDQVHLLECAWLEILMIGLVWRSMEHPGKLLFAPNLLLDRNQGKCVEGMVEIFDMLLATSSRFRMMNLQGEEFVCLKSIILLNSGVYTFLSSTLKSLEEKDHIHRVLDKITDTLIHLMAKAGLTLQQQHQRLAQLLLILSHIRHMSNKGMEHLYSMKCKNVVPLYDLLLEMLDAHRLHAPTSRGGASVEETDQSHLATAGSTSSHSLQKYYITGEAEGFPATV
Outline: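 Fluorescence intensity from a beta-lactamase FRET substrate served as the read-out. Cells: HEK293 with stably integrated ER-alpha-UAS-bla reporter. Agonist 17beta-estradiol was co-added with compounds; incubation 18 hr at 37C, substrate 2 hr at room temperature.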

[11] = qHTS assay to identify small molecule antagonists of the estrogen receptor alpha (ER-alpha) signaling pathway - cell viability counter screen (AID 743074; calls by dose curve; further: nearly all actives have a fitted effect of over 45% in size; further: potency means the concentration at half of the fitted maximal effect)
[12] = molecular target: Estrogen receptor (Homo sapiens) (UniProt P03372); test: qHTS assay to identify small molecule agonists of the estrogen receptor alpha (ER-alpha) signaling pathway (AID 743075; calls by dose curve; further: potency means the concentration at half of the fitted maximal effect)
[13] = molecular target: Estrogen receptor (Homo sapiens) (UniProt P03372); test: qHTS assay to identify small molecule agonists of the estrogen receptor alpha (ER-alpha) signaling pathway using the BG1 cell line (AID 743079); further: nearly all actives have a fitted effect of over 20% in size; further: potency means the concentration at half of the fitted maximal effect
[14] = qHTS assay to identify small molecule antagonists of the estrogen receptor alpha (ER-alpha) signaling pathway using the BG1 cell line (AID 743080; calls by dose curve;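 further: BG1 cells stimulated with 17beta-estradiol alongside compound; nearly all actives have a fitted effect of over 25% in size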; further: potency means the concentration at half of the fitted maximal effect)
Outline: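 BG1-Luc-4E2 cells (endogenous full-length ER-alpha, 4xERE luciferase) hormone-starved 5 days in charcoal-stripped FBS, plated 4,000/well for 24 h, then compound plus 17beta-estradiol for 21.5 h at 37 C; ONE-Glo luminescence read.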

[15] = qHTS assay to identify small molecule antagonists of the estrogen receptor alpha (ER-alpha) signaling pathway using the BG1 cell line - cell viability counter screen (AID 743081);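 further: compound given together with 17beta-estradiol as the ER stimulus; nearly all actives have a fitted effect of over 45% in size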; further: potency means the concentration at half of the fitted maximal effect
Aromatase (Homo sapiens) = Aromatase (Homo sapiens) (UniProt P11511); test: qHTS assay to identify aromatase inhibitors (AID 743083); further: nearly all actives have a fitted effect of over 55% in size; further: potency means the concentration at half of the fitted maximal effect
Aromatase (Homo sapiens), sequence (P11511 whole entry, looked up): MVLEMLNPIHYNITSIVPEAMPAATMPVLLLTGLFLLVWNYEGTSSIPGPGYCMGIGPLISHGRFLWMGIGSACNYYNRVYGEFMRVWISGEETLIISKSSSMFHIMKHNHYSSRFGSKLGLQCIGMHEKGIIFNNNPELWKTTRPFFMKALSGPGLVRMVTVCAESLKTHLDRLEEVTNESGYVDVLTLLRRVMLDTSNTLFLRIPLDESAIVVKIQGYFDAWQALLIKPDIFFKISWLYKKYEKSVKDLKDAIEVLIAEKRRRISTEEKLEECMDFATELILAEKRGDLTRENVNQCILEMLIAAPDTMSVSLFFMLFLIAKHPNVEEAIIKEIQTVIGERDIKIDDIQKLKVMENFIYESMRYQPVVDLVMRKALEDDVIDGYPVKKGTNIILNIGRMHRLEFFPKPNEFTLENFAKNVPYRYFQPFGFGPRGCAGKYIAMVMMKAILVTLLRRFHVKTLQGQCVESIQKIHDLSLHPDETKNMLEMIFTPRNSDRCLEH

[16] = molecular target: Androgen receptor (Homo sapiens) (UniProt P10275); test: qHTS assay to identify small molecule antagonists of the androgen receptor (AR) signaling pathway (AID 743035; active means well fitted inhibition curve with a large enough effect in the signal ratio in the repeat runs, not every such curve was filed as active; inconclusive means weak or mixed curves, or effect the other way; inactive means no such curve, though single readings can be large or run the other way; the % refers to the signal ratio)
Androgen receptor (Homo sapiens), sequence (P10275 whole entry, looked up): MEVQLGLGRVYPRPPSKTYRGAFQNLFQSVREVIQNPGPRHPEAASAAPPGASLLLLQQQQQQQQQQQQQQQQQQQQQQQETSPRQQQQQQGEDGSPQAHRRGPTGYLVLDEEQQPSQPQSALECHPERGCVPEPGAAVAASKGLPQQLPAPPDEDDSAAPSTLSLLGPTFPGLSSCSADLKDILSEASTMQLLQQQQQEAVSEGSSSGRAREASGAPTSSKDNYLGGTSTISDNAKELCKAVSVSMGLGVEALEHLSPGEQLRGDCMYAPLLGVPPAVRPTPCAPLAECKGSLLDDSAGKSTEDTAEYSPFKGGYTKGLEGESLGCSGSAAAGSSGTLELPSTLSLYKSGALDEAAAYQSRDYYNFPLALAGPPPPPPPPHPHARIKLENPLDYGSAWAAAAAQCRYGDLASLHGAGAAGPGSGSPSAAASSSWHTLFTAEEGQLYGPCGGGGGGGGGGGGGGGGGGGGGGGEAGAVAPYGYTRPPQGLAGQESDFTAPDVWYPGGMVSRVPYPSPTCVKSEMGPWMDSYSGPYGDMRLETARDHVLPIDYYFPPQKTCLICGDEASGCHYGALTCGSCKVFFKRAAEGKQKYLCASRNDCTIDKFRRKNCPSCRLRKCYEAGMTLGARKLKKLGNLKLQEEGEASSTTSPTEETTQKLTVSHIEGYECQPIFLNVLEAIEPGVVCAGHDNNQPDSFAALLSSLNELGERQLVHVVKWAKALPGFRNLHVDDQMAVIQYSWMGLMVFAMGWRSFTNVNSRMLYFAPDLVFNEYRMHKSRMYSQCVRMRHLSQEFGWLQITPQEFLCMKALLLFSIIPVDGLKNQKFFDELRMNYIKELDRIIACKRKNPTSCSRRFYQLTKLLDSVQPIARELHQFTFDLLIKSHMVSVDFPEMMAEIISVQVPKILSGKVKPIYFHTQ
Outline: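 Quantitative HTS of the Tox21 10K library used HEK293 AR-UAS-bla cells stimulated with R1881 alongside compound for 16 h at 37C, followed by beta-lactamase FRET detection (LiveBLAzer B/G, 2 h, RT).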

[17] = molecular target: Androgen receptor (Homo sapiens) (UniProt P10275); test: qHTS assay to identify small molecule agonists of the androgen receptor (AR) signaling pathway (AID 743036; active means well fitted activation curve with a large enough effect in the signal ratio in the repeat runs, with a control signal flat, not every such curve was filed as active; inconclusive means weak or mixed curves, or effect the other way; inactive means no such curve, though single readings can be large or run the other way; the % refers to the signal ratio)
Outline: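 Quantitative HTS of the Tox21 10K library in HEK293 cells bearing a stably integrated UAS-controlled beta-lactamase reporter. Compound exposure lasted 16 h at 37C. Reporter activity was detected by FRET substrate fluorescence after 2 h at room temperature.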

[18] = molecular target: Androgen receptor (Homo sapiens) (UniProt P10275); test: qHTS assay to identify small molecule agonists of the androgen receptor (AR) signaling pathway using the MDA cell line (AID 743040; further: nearly all actives have a fitted effect of over 20% in size)
Outline: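 Stable MMTV-luciferase reporter in MDA-kb2 cells; note the promoter carries GR as well as AR response elements. 16 h compound treatment, 37C, 0% CO2; ONE-Glo luminescence endpoint.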

[19] = molecular target: Androgen receptor (Homo sapiens) (UniProt P10275); test: qHTS assay to identify small molecule antagonists of the androgen receptor (AR) signaling pathway using the MDA cell line (AID 743042; further: nearly all actives have a fitted effect of over 55% in size; further: potency means the concentration at half of the fitted maximal effect)
Outline: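 Antagonist mode: compounds plus R1881 agonist added to MDA-kb2 AR-luc cells, incubated 16 h at 37C. Luciferase reporter luminescence quantified, with multiplexed CellTiter-Fluor readout for cell viability.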

Compound	Potency [1]	Potency [2]	Potency [3]	Potency [4]	Potency [5]	Potency [6]	Potency [7]	Potency [8]	Potency [9]	Potency [10]	Potency [11]	Potency [12]	Potency [13]	Potency [14]	Potency [15]	Potency (Aromatase (Homo sapiens))	Potency [16]	Potency [17]	outcome [18]	Potency [19]
C=CS(=O)(=O)O	inactive	inactive	inactive	inactive	inactive	inactive	inactive	inactive	inactive	inactive	inactive	inactive	inactive	inactive	inactive	inactive				
CC1COC(=O)O1 (stereo not given)	inactive	inactive	inactive	inactive	inactive	inactive	inactive	inactive	inactive	inactive	inactive	inactive	inactive	inactive	inactive	inactive	inactive	inactive	inactive	inactive
CC(=O)Nc1ccc(C(=O)CCl)cc1	inactive	inactive and 1.72 µM (active)	1.93 µM (active)	1.72 µM (active)	inactive		inactive and 8.63 µM (active)				inactive				inactive	inactive		inactive	inactive	inactive
CN1C(=O)c2ccc([N+](=O)[O-])cc2C1=O	inactive	inactive	inactive	inactive	inactive	inactive	inactive	inactive	inactive	inactive		inactive	inactive	inactive	inactive	inactive	inactive	inactive	inactive	inactive
O=c1n(CC2CO2)c(=O)n(CC2CO2)c(=O)n1CC1CO1 (stereo not given)	inactive	376 nM (active) and 193 nM (active)	53.1 nM (active) and 38.6 nM (active)	944 nM (active) and 217 nM (active)	inactive	inactive	12.1 µM (active) and 27.3 µM (active)	6.68 µM (active) and 8.58 µM (active) and 4.33 µM (active)	inactive		inactive	inactive	inactive		inactive	inactive and 48.3 µM (active)				
Clc1ccc2c(c1)C(N1CCNCC1)=Nc1ccccc1O2	inactive	26.6 µM (active) and 7.7 µM (active)	29.8 µM (active) and 9.69 µM (active)	26.6 µM (active) and 10.9 µM (active)	inactive	inactive	30.6 µM (active)	29.8 µM (active) and 30.6 µM (active)	inactive	inactive	inactive	inactive	inactive	11.9 µM (active)	inactive and 54.5 µM (active)	inactive and 17.2 µM (active)				
COc1nc(C)nc(Cl)c1NC1=NCCN1	inactive	inactive	inactive	inactive	inactive	inactive	inactive	inactive	inactive	inactive	inactive	inactive	inactive	inactive		inactive				
CC(C)CCCCCCc1ccc(O)cc1	25 µM (active)	21.1 µM (active) and 62.2 µM (active) and 27.3 µM (active)	11.9 µM (active) and 17.5 µM (active) and 30.6 µM (active)	21.1 µM (active) and 62.2 µM (active) and 27.3 µM (active)	inactive	inactive	17.5 µM (active) and 24.3 µM (active)	22.1 µM (active) and 21.7 µM (active)	inactive	inactive	inactive	2.39 µM [inconclusive] (active) and 1.25 µM [inconclusive] (active) and 17.4 µM [inconclusive] (active)	1.88 µM (active) and 878 nM (active) and 2.17 µM (active)	inactive and 43.3 µM (active)	inactive	34.4 µM (active)				
c1cc(C(c2ccc(OCC3CO3)cc2)C(c2ccc(OCC3CO3)cc2)c2ccc(OCC3CO3)cc2)ccc1OCC1CO1 (stereo not given)	inactive	20.1 µM (active) and 3.43 µM (active)	357 nM (active) and 385 nM (active)	6.34 µM (active) and 3.06 µM (active)	inactive	inactive	48.5 µM (active)	20.1 µM (active) and 21.7 µM (active)	inactive	inactive	inactive	inactive	20.1 µM (active) and 21.7 µM (active)		inactive	inactive				
CC(C)CCOCc1ccccc1	inactive	inactive	inactive	inactive	inactive	inactive	inactive			inactive	inactive	inactive	inactive	inactive	inactive	inactive	inactive	inactive	inactive	inactive
CCOc1ccccc1C(N)=O	inactive	inactive	inactive	inactive	inactive	inactive	inactive	inactive	inactive	inactive	inactive	inactive	inactive	inactive	inactive	inactive	inactive	inactive	inactive	inactive
CC(=O)OCCOCCOCCOC(C)=O	inactive	inactive	inactive	inactive	inactive	inactive	inactive	inactive	inactive	inactive	inactive	inactive	inactive	inactive	inactive	inactive				
CCCCCCCCCCCCCC[P+](CCCC)(CCCC)CCCC	9.72 µM (active) and 4.9 µM (active)	192 nM (active) and 86.3 nM (active)	85.8 nM (active) and 61.1 nM (active)	76.5 nM (active) and 54.5 nM (active)	866 nM (active) and 977 nM (active)	21.6 µM (active) and 6.11 µM (active)	2.16 µM (active) and 2.17 µM (active)			21.9 µM [cytotoxic] (active)	3.45 µM (active) and 8.71 µM (active)			6.82 µM (active) and 4.86 µM (active)	17.1 µM (active) and 15.4 µM (active)	7.65 µM (active) and 6.11 µM (active)			inactive	2.16 µM (active) and 1.54 µM (active)
Cc1cccc([N+](=O)[O-])c1C(=O)O	inactive	inactive	inactive	inactive	inactive	inactive	inactive		inactive	inactive	inactive	inactive	inactive	inactive	inactive	inactive				
CCn1c2ccccc2c2cc(N)ccc21	inactive	61.1 µM (active)	21.7 µM (active)	54.5 µM (active)	inactive	inactive	inactive		inactive	inactive	inactive	48.5 µM [inconclusive] (active) and inactive	inactive	inactive	inactive	inactive				
CC(C)(C)NC(=O)[C@@H]1CN(Cc2cccnc2)CCN1C[C@@H](O)C[C@@H](Cc1ccccc1)C(=O)N[C@H]1c2ccccc2C[C@H]1O	inactive	23.7 µM (active) and inactive	23.7 µM (active) and inactive	18.8 µM (active)	inactive	inactive	inactive		inactive		inactive				inactive	29.8 µM (active) and inactive				
COC(c1ccccc1)(c1ccccc1)[C@H](Oc1nc(C)cc(C)n1)C(=O)O	inactive	inactive	inactive	inactive	inactive	inactive		inactive	inactive		inactive					inactive				
CCOC(=O)C(C)C(C)=O (stereo not given)	inactive	inactive	inactive	inactive	inactive	inactive	inactive	inactive	inactive		inactive				inactive	inactive				
CCN(CC)c1ccc2c(C)cc(=O)oc2c1	inactive	30.9 µM (active) and inactive	69.1 µM (active)	61.6 µM (active)	inactive				inactive		49.4 µM (active) and inactive		inactive	inactive		inactive				
CC(=O)O[C@]1(C(C)=O)CC[C@H]2[C@@H]3C[C@H](C)C4=CC(=O)CC[C@]4(C)[C@H]3CC[C@@]21C	inactive	5.31 µM (active)	3.76 µM (active) and 4.85 µM (active)	8.41 µM (active) and 21.7 µM (active)		inactive	inactive				inactive	inactive	inactive		inactive	inactive				
O=C1Nc2ccccc2C1(c1ccc(O)cc1)c1ccc(O)cc1	inactive	68.6 µM (active)	61.1 µM (active)		inactive		54.5 µM (active)	54.5 µM (active)	inactive	49 µM [inconclusive] (active)	inactive	inactive			969 nM (active)	inactive				
CCC(C)(C)C(=O)O[C@H]1C[C@@H](C)C=C2C=C[C@H](C)[C@H](CC[C@@H]3C[C@@H](O)CC(=O)O3)[C@H]21	inactive	2.17 µM (active)	0.154 µM (active)	1.09 µM (active)	inactive	inactive	inactive		inactive	inactive	inactive	inactive	12.7 µM (active) and inactive		inactive	inactive				
O=C(O)c1cc(Cl)cc(Cl)c1	inactive	inactive	inactive	inactive	inactive	inactive		inactive	inactive	inactive	inactive	inactive	inactive	inactive	inactive	inactive				
c1cnc2cc3c(cc2n1)C1CNCC3C1	inactive	inactive	inactive	inactive		inactive	inactive		inactive	inactive	inactive	inactive	inactive	inactive	inactive	inactive				
